# Experimental data as given in PubChem BioAssay (NCI).
# Compounds without any hit were thinned out: in the full panel of roughly 83,000, 20% have a hit.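 Growth was measured after 48 h exposure to one concentration of compound in 96-well plates. Values under 10 count as active.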 Unmarked numbers belong to inactive results. The source made the active and inactive calls.
# Test system: MDA-MB-468 breast
# Test: NCI-60 one-dose screen, 48 h (100 = growth as untreated, 0 = no growth, -100 = all killed)
# Details: 10 µM unless noted
row,SMILES,growth
1,Clc1ccc2c(NCCCn3cnc4c(N5CCCC5)nc(Cl)nc43)ccnc2c1,107%
2,CN1C(=O)N(C)C2C1NN=c1s/c(=C\c3cccnc3)c(=O)n12 (stereo not given),58.1%
3,CCOc1ccc(Cc2nccc3cc(OCC)c(OCC)cc23)cc1OCC,61.4%
4,Cc1nc2ccccc2c(/C=C/c2ccc(Cl)cc2)c1C(=O)/C=C/c1ccc(C(F)(F)F)cc1,-65.8% (active)
5,COC(=O)c1ccc(-n2cc(CCCOS(=O)(=O)c3ccc(F)cc3)nn2)cc1,108%
6,Cc1ccc(NC(=O)/C=C/c2ccc(OCCCOc3ccc4c(C)cc(=O)oc4c3)cc2)cc1,77.5%
7,C=C(C)[C@@H]1CC[C@]2(C)CC[C@]3(C)[C@H](CC[C@@H]4[C@@]5(C)CCCNC(C)(C)[C@@H]5CC[C@]43C)[C@@H]12,26.2%
8,O=C1OCC2=C1C(c1ccc(Cl)c(Cl)c1)c1cc3c(cc1N2CCO)OCCO3 (stereo not given),23.5%
9,CC1=NN(c2ccc(S(=O)(=O)O)cc2Cl)C(=O)C1,107%
10,O=C(OCc1nc2nc(Cl)nc(N3CCOCC3)c2[nH]1)n1ccnc1,-26.9% (active)
11,O=C(Nc1ccc(OCc2nnc(-c3ccccc3)o2)c(F)c1)Nc1ccc(Cl)c(C(F)(F)F)c1,1.01% (active)
12,CS(=O)(=O)c1ccc(-c2nc3ccccn3c2/C=N/Nc2nc(-c3ccc(Cl)cc3)cs2)cc1,94.2%
13,CCC(C)CC(CC)NCCN1CCN(C(CC)CC(C)CC)C1=S (stereo not given),-43.6% (active)
14,Cc1nc2c(-c3cnc(N)nc3)nc(N3CCOCC3)nc2n1C(C)C,-34.6% (active)
15,Cn1cc(Nc2nccc(-c3ccc(N4CCCC4)c(C#N)c3)n2)cn1,61.8%
16,C#Cc1nc2ccccc2c(=O)[nH]1,-46.9% (active)
17,Cc1cc(N2CCCCC2)nc(N(CCNc2ccnc3cc(Cl)ccc23)Cc2ccccn2)n1,3.63% (active)
18,O=C(C[n+]1cccc2ccccc21)c1ccc(O)c(O)c1,16.1%
19,COc1ccc(/C=C/C(=O)c2c(C)nc3ccccc3c2/C=C/c2ccccc2)c(OC)c1,87%
20,CO[C@@]12[C@@H]3NC3CN1C1=C(C(=O)C(N)=C(C)C1=O)[C@@H]2COC(N)=O (stereo not given in full),-14.1% (active)

row,SMILES,growth
1,COc1ccc(N2CCN(c3nc(-c4ccccc4)c(C#N)c(=O)[nH]3)CC2)cc1,97.9%
2,Cc1nc(NC(=O)COc2ccc(/C=C3\Cc4ccc(Cl)cc4C3=O)cc2)sc1C,112%
3,COc1ccc(N2CCN(c3nc(-c4cc(OC)c(OC)c(OC)c4)nc4ccccc34)CC2)cc1,76.2%
4,CC1(C)CC[C@]2(C(=O)O)CC[C@]3(C)C(=CC[C@@H]4[C@@]5(C)C/C(=C/O)C(=O)C(C)(C)[C@@H]5CC[C@]43C)[C@@H]2C1,77.3%
5,COc1ccc(-n2c(=S)sc3c(Cl)nc(C)nc32)c(OC)c1,-19.6% (active)
6,CN(C)CCn1c(=O)c2ccccc2n2nc3ccccc3c12,105%
7,COc1ccc(/C=C/C(=O)c2cc(OC)c(OC)c(OC)c2)cc1OCC(=O)Nc1nc2ccc(OC(F)(F)F)cc2s1,55.1%
8,CC1(C)C(N)=Nc2cc(OCCCN3Cc4ccc(OCCc5cn(CC(=O)N6CCC(CCN7CCCC7)CC6)nn5)cc4C3)c(OCC3CC3)cc21,108%
9,NC(=O)c1noc(C(=O)c2ccccc2)c1N,95.5%
10,O=C(Nc1ccc(Cl)cc1F)c1ccccc1O,6.26% (active)
11,COc1cc(CNC(=O)CCCC/C=C/C(C)C)ccc1OCc1cn(-c2cccc([N+](=O)[O-])c2)nn1,72.3%
12,N=C(N)c1ccc(-c2cc(Cl)cc(Cl)c2)cn1,78.7%
13,CCCC1=NNC(=O)C1,115%
14,CCOC(=O)c1c(Nc2ccccc2)nn2c(-c3ccc(OC)c(OC)c3)ccnc12,37.7%
15,Clc1ccc2c(NCCNc3nc(-c4ccccc4)cc(-c4ccccc4)n3)ccnc2c1,-53.8% (active)
16,Cc1cc2[nH]c(=O)c3c4ncccc4cn3c2cc1C,23.2%
17,C/C(=N\NC(=S)Nc1ccc(Br)cc1)c1cc2ccccc2oc1=O,-23.5% (active)
18,OC(CBr)CCBr (stereo not given),97.4%
19,CCN(CC)CCCNc1cc(OC)cc2cccnc12,59%
20,Cc1ccsc1-c1ccc2c(c1)COC2(CCCN(C)C)c1ccc(F)cc1 (stereo not given),-8.34% (active)
